How the values were obtained:
Test in all cases: PBM binding z-score (relative to random genomic background probes); higher = stronger binding; sequences stand for … in GC…GCGATTGACAGCGTAGAATGAAGG
[1] = tested on: PPARg:RXRa DBDmut IVT, anti-RXR (DBD mutation: RXRa K156A/R161A, NR concentration 270 nM, RXRa partner concentration 90 nM)
How it was run: (§1)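 Binding buffer was PBS pH 7.4 with 2% milk, 0.02% Triton X-100, 1 mM DTT, 0.2 mg/mL BSA and 0.4 mg/ml salmon testes DNA. In it, ligand-free nuclear receptor dimers were incubated 1 h on custom Agilent 4×180K protein-binding microarrays carrying double-stranded probes. Antibodies against each partner (one per run) detected binding, and z-scores were calculated against random background probes after regression normalization of scanned fluorescence.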

[2] = tested on: PPARg:RXRa IVT, anti-PPARg (NR concentration 270 nM, RXRa partner concentration 90 nM)
How it was run: as §1

[3] = tested on: PPARg DBDmut:RXRa IVT, anti-PPARg (DBD mutation: PPARg1 K132A/R137A, NR concentration 270 nM, RXRa partner concentration 90 nM)
How it was run: as §1

[4] = tested on: PPARg DBDmut IVT, anti-PPARg (DBD mutation: PPARg1 K132A/R137A, NR concentration 270 nM)
How it was run: as §1

[5] = tested on: PPARg homodimer (NR concentration 180 nM)
How it was run: as §1

[6] = tested on: PXR:RXRa (NR concentration 270 nM, RXRa partner concentration 90 nM)
How it was run: as §1

[7] = tested on: PXR homodimer (NR concentration 270 nM)
How it was run: as §1

[8] = tested on: RARa:RXR (NR concentration 270 nM, RXRa partner concentration 90 nM)
How it was run: as §1

[9] = tested on: RARa homodimer (NR concentration 270 nM)
How it was run: as §1

[10] = tested on: RARb:RXRa (NR concentration 270 nM, RXRa partner concentration 90 nM)
How it was run: as §1

Row | Sequence | PBM binding z-score [1] | PBM binding z-score [2] | PBM binding z-score [3] | PBM binding z-score [4] | PBM binding z-score [5] | PBM binding z-score [6] | PBM binding z-score [7] | PBM binding z-score [8] | PBM binding z-score [9] | PBM binding z-score [10]
1 | CGAACTAGGTCAGAACAGCACAGTGAAGGATGAT | 7.06 | 7 | 0.891 | 0.278 | 0.531 | 0.247 | -0.0288 | 0.419 | 0.0797 | 2.92
2 | TTTAGCAGGCCAGAGGGTCACTCAAGAGGTACGG | -0.256 | 1.03 | -0.784 | -1.27 | 0.57 | 1.55 | -0.341 | 2.18 | -0.62 | 2.05
3 | ACAGACAGGTGAGTGAAGGTAGCTCAGCTGGACG | 0.722 | 0.62 | -0.147 | -1.08 | -0.296 | -0.618 | -0.525 | -0.193 | -0.484 | 0.202
4 | GTGCCAAGGTGAATAGGTCGTTGATGAGTAGGCG | 2.01 | 2.66 | 0.113 | -0.755 | 1.02 | 0.425 | 0.19 | 1.38 | 0.262 | 2.09
5 | CTCGAAAGGTCGTGCTCAGGTGCGTATACCAAAC | 0.285 | 1.52 | 0.6 | 0.566 | 0.856 | 3.09 | 0.43 | 3.46 | -0.163 | 3.75
6 | ATATGTAAGTTAGCTGGGGTCATTCAGACTAGGC | 0.965 | 1.4 | 0.49 | 0.596 | 1.64 | 5.82 | 6.58 | 5.31 | 0.998 | 2.47
7 | TCTCAGAGGACACGAAAGGTCAGAGCTCGACATC | 1.77 | 1.57 | -0.124 | -0.022 | 3.62 | 4.28 | 0.423 | 4.62 | 1.56 | 4.44
8 | CAAACTAGGTCACAGAGGTGAAAGTCCGTGCGTA | 8.61 | 8.94 | 5.86 | 4.85 | 2.36 | 3.51 | 0.909 | 4.08 | 0.879 | 4.42
9 | TCATATAGGTAATACAGGTGCAAGTCGGCATCTA | 3.87 | 2.67 | 1.02 | 0.643 | 0.337 | 1.07 | 0.613 | 0.828 | 1.43 | 0.563
10 | ATATGTAGGTTTCATCCGGGTCATTCAGGCTATG | 4.9 | 4.69 | 1.71 | 1.7 | 1.33 | 2.86 | 2.28 | 2.55 | 0.582 | 1.43
11 | ACTAGTTGGTCAGCTGATGTCACACACAATTCGG | 1.1 | 0.986 | 0.46 | 0.51 | 0.558 | 0.361 | -0.542 | 0.497 | 0.341 | 0.995
12 | AGAACGGGGGCAATGAGTTGATAGCACGGGTGGC | 4.36 | 5.56 | 9.77 | 9.9 | 1.96 | 3.74 | 6.38 | 2.68 | 1.18 | 3.02
13 | TAGCCTAGGTCATGGGTCAGTATACCACGCGAAC | 1.91 | 4.28 | 1.25 | 0.834 | 2.55 | 2.92 | 0.237 | 4.22 | 0.889 | 4.1
14 | CCTAGTTGGTCAGGAGGTCACACTCCGGATATGA | 2.49 | 3.68 | 0.158 | 0.204 | 4.17 | 4.23 | 1.2 | 4.82 | 1.53 | 3.72
15 | TGAATGAGGTCATAAGATCAGGGAACGTTGCAAA | 4.55 | 5.82 | 2.51 | 1.96 | 1.71 | 4.37 | 0.734 | 5.17 | 0.421 | 4.55
16 | CGAACTAGGTCAAGGACAGCGAATCTCCGCACGC | 7.76 | 8.26 | 2.54 | 2.03 | 1.63 | 1.06 | 0.0262 | 1.9 | 0.554 | 3.81
17 | CGAACTAGGTCAGAAGAGGACAGTGAAGGATGAT | 7.13 | 7.32 | 3.38 | 1.51 | 1.15 | 2.5 | -0.0219 | 2.42 | 0.202 | 3.05
18 | TCTATTTGTTGAAGGGCAACCGACGAGTCCGTTT | 2.54 | 1.08 | 1.34 | 1.56 | 1.38 | 1 | 1.16 | 0.596 | 2.02 | 1.68
19 | TCATATAGGTAATACAGGTGAAAGACGGCATCTA | 4.17 | 3.37 | 1.39 | 1.69 | 1.42 | 0.845 | 0.764 | 1.34 | 1.85 | 0.786
20 | AACTCTAGGTAAAGTTCAGTGAAAGATCGATAGA | 2.44 | 2.21 | 0.224 | 0.266 | 0.953 | 1.71 | 1.53 | 1.14 | 0.544 | 2.73
21 | ATCTCTAGGTAAAAGTTCAGTGCATCCCGAGGAT | 1.88 | 3.85 | 0.957 | 1.05 | 1.6 | 2.28 | 2.08 | 1.69 | 1.4 | 2.36
22 | TCTAGTTGGTCACGGAGCTCACACACGACGGGTA | 2.15 | 2.2 | 0.346 | 0.786 | 0.57 | 0.334 | -0.237 | 0.366 | 0.0423 | 1.5
23 | CCAGACCGGTGAAAGGTAACTCAGTCTGGTACGC | -0.315 | 1.07 | -1.56 | -0.816 | 0.901 | 0.218 | -0.239 | 0.267 | -0.377 | 0.477
24 | ACTAGTTGGTCAACTGAGGTCACACACAATTCGG | 2.42 | 3.75 | 1.07 | 0.421 | 2.02 | 6 | 1.2 | 4.59 | 1.19 | 4.1

— the supplement of paper PMC6555819
